Measurements as given in PubChem BioAssay AID493203 (National Center for Advancing Translational Sciences (NCATS), 2011).
Inconclusive results are not listed. Values without a mark were called inactive. Calls of active or inactive are those of the source. Calls follow the shape of the dose curve; as a rule, active = well fitted activation curve with a large enough effect; inconclusive = small, poorly fitted or top-dose-only effect; inactive = flat fitted curve, though single readings scatter.

Assay: qHTS Assay for NPC1 Promoter Activators: Initial hit validation from the primary screen;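 as to activity, positive = activation: reporter driven by the mutant form of the NPC1 promoter; % of control where 0% means no effect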
Conditions: Huh7 NPC1 promoter-luciferase reporter, luminescence, 24 h; series mostly up to 46.1 µM; activity, positive = activation: at the top concentration
Procedure, shortened: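 Promoter activation measured as luciferase luminescence (Amplite reagent, 10 minutes ambient) after 24 hours' compound exposure at 37C. Cells: NPC1-luciferase Huh7, 1500 per well, reduced-serum OP-MEM I plus 10% FBS.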
Potency is read from the fitted curve at half-maximal effect.

| Compound | activity, positive = activation [%] | Potency |
| --- | --- | --- |
| CC1CC(C)CN(CC(=O)N2CCOCC2)C1 (stereo not drawn) | 0.776 |  |
| O=C(CCN1C(=O)c2ccccc2C1=O)Nc1ccc(-c2nc3ccccc3s2)cc1 |  | 0.25 µM (active) |
| CCCCCCC(=O)Nc1ccc(C(=O)N/N=C/c2cccnc2)cc1 | 5.33 |  |
| O=C(NNC(=O)C1COc2ccccc2O1)c1ccccc1O (stereo not drawn) | 5.4 |  |
| Cc1ccc(C#N)c(SCC(=O)Nc2nccs2)n1 |  | 1.12 µM (active) |
| C=CCc1ccc(OCCOCCNCCOC)c(OC)c1 | -3.58 |  |
| Cc1ccc2c(c1)sc1nc(=O)n(-c3ccccc3)c(=O)n12 |  | 0.705 µM (active) |
| Cc1ccc(C)c(Nc2cc(C)nc3ncnn23)c1 | -7.93 |  |
| O=S(=O)(c1cccs1)N1CCN(c2ncccn2)CC1 | -1.21 |  |
| NC(=O)C(=O)NN=C1C2CC3CC(C2)CC1C3 | 1.62 |  |
| O=C(CCNC(=O)c1ccc(Br)o1)NCc1ccc(Cl)cc1 | -0.949 |  |
| Nc1ccc(C(=O)Nc2ccccc2N)cc1 |  | 15.8 µM (active) |
| CCOc1ccc(S(=O)(=O)NCc2ccccc2)cc1C(N)=O | -4.97 |  |
| COc1cccc(C(C(=O)NC2CCCC2)N(CCC(C)C)C(=O)CCC(=O)Nc2cc(C)on2)c1 (stereo not drawn) | -13.5 |  |
| O=C(C1COc2ccccc2O1)N1CCN(S(=O)(=O)c2ccccc2)CC1 (stereo not drawn) | -2.48 |  |
| COc1ccc(NC(=O)CN(C)C(=O)c2ccc(=O)[nH]c2)cc1 | 0.198 |  |
| COC(=O)c1sccc1NC(=S)OC | -1.26 |  |

| Compound | activity, positive = activation [%] | Potency |
| --- | --- | --- |
| O=C(/C=C/c1ccco1)NCC1OCCc2ccccc21 (stereo not drawn) | 2.53 |  |
| CC(Sc1ncnc2c1cnn2-c1ccccc1)C(=O)Nc1ccc(N2CCOCC2)cc1 (stereo not drawn) | 5.76 |  |
| Nc1nc(SCCO)[nH]c(=O)c1NC(=O)c1ccco1 | 2.14 |  |
| O=C(NCC1CCCO1)C(c1ccc(F)cc1)N(Cc1ccc2c(c1)OCO2)C(=O)c1ccc(CN2CCOCC2)o1 (stereo not drawn) | 3.75 |  |
| O=C(CCCOc1ccc(Cl)cc1)N1CCCCC1 |  | 25 µM (active) |
| Cc1csc(NC(=O)CSc2nnc(-c3ccncc3)o2)n1 |  | 15.8 µM (active) |
| O=C(COC(=O)c1ccc(-c2nnc(-c3ccccc3)o2)cc1)c1ccccc1 |  | 0.396 µM (active) |
| CN(C)/C=N/c1c(C#N)cnn1-c1nc2ccccc2s1 | 20 |  |
| Cc1ccc(N(O)C(=O)NCCCCNC(=O)N(O)c2ccc(C)cc2)cc1 |  | 25 µM (active) |
| CCC(C)(C)NC(=O)C(c1ccc(OC)cc1)N(Cc1cccs1)C(=O)CCC(=O)Nc1cc(C)on1 (stereo not drawn) | -17 |  |
| CCC(=O)N1c2ccccc2NC2=C(C(=O)CCC2)C1c1ccc(N(C)C)cc1 (stereo not drawn) | -2.04 |  |
| CCOc1cc(C2C(C#N)=C(N)Oc3n[nH]c(C)c32)ccc1OCCN1CCOCC1 (stereo not drawn) | -5.42 |  |
| COc1ccc(-n2c(N)c(C(=O)NCc3ccco3)sc2=S)cc1 | -0.661 |  |
| CCOC(=O)c1ccccc1NC(=O)CSc1nnc(Cc2cccn2C)n1-c1ccc(F)cc1 | -12.2 |  |
| COCCNC(=O)C1CCC(CNS(=O)(=O)c2ccc(F)cc2)CC1 (stereo not drawn) | 1.82 |  |
| CCCN(CCC)CCCNC(=O)c1cc2cc3ccc(Cl)cc3nc2o1 | 6.51 |  |
